Only some compounds are listed: those with a hit (about 3.5% of all), similar ones and a draw of the others.
Anthrax LF prot = inhibitors of Bacillus anthracis lethal factor protease | P15917 | multiplex microsphere protease cleavage assay, LF | inhibition, % at 10 µM | 0.12% of 360,000 active; further: plate controls were buffer without enzyme for full effect and enzyme alone for no effect
Target sequence (P15917 whole entry, looked up): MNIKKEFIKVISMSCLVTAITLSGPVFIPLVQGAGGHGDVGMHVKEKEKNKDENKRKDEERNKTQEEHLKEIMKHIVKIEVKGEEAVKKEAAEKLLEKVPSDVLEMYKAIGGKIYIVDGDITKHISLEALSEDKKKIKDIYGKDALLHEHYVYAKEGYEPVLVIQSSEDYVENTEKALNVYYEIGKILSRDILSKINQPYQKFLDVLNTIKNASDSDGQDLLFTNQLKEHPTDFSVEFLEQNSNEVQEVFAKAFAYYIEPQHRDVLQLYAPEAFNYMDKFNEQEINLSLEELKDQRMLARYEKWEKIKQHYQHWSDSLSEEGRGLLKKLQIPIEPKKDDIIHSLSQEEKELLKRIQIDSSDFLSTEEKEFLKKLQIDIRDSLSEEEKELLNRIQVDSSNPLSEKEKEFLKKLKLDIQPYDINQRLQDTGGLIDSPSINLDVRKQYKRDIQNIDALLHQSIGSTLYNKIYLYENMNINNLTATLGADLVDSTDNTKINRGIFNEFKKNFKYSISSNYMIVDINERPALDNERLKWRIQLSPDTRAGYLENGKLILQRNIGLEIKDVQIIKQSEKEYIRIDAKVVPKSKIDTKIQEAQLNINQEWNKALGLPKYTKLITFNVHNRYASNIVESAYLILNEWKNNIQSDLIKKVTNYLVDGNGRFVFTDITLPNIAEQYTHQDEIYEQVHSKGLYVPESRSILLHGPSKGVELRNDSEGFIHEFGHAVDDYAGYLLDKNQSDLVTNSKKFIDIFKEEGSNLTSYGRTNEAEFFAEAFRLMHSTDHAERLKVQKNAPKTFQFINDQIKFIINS
Autofluor counter = flagged as autofluorescent in microsphere protease counterscreen; compound autofluorescence counterscreen, microsphere flow cytometry; stronger effect = higher value; 3.1% of 360,000 active; fluorescence intensity (no concentration beside the values); in the data active means fluorescence intensity above about 16000; inconclusive means no clear call, values can overlap the other calls
BoNT A protease = blocks Botulinum neurotoxin A light chain protease | AID 588499 | multiplex microsphere protease substrate cleavage, flow cytometry | inhibition, % at 10 µM | 0.17% of 360,000 active; further: plate controls were buffer without enzyme for full effect and enzyme alone for no effect
BoNT-F LC inh = BoNT F light chain protease inhibition; AID 588497; inhibition, % at 10 µM; Multiplex microsphere protease cleavage assay, flow cytometry; 0.22% of 360,000 active; in the data active means inhibition above about 35%, passing the limit was not always enough; inconclusive means no clear call, values can overlap the other calls; further: plate controls were buffer without enzyme for full effect and enzyme alone for no effect
Starred values were filed as active, the others as inactive; ? = inconclusive. Unless noted, no stated cut-off is given here; in the data, active means inhibition above about 30%; inconclusive means no clear call, values can overlap the other calls; inactive means below that.

SMILES	Anthrax LF prot	Autofluor counter	BoNT A protease	BoNT-F LC inh
CCOC(=O)C1CCCN(C(=S)Nc2ccc(Nc3ccccc3)cc2)C1 (stereo not drawn)	1	3346	0	-7
CCc1nc2scc(-c3ccc(C)cc3)c2c(=O)n1N	-1	2177	-1	1
Cc1cc(C)c2c(CN3CCN(CCO)CC3)cc(=O)oc2c1	0	23234*	0	-1
COc1ccc2c(c1)Cc1sc(NC(=O)c3cccs3)nc1-2	-4	18806*	3	3
Cc1cc(C)n(-c2ccc(OCC(=O)O)nn2)n1	-1	23964*	-2	-3
Cc1ccc(Cc2ccccc2C(=O)O)cc1	-2	3679	0	-3
CC1(C2CC2)NC(=O)N(CC(=O)Nc2ccccc2C#N)C1=O (stereo not drawn)	5	4514	5	1
Cc1nnc(NC(=O)CSc2nccn2Cc2ccc(F)cc2)s1	0	5712	0	2
COCCNC(=O)Cn1nc(-c2ccccc2OC)ccc1=O	-3	22415*	2	0
O=C(CCCOc1ccc(Cl)cc1Cl)N1CCN(c2ccccn2)CC1	-5	16837*	-3	-3
COc1ccc(CCNC(=O)CSc2nnc(CNc3ccc(Cl)cc3)o2)cc1OC	0	21392*	-1	0
COCCCNC(=O)Cn1nc(-c2cccc(OC)c2)ccc1=O	0	3520	-5	?
O=C(COc1ccc(S(=O)(=O)NC2CCCCC2)cc1Cl)N1CCN(c2ccccc2)CC1	-3	22544*	?	5
O=C(c1ccccc1OCc1ccccc1Br)N1CCN(c2ncccn2)CC1	-1	16398*	-1	-5
Cc1ccc2c(c1)c1c3n2CCCN(Cc2ccccc2)C3CCC1 (stereo not drawn)	-3	16950*	?	-11
CCOc1ccc(OCC(=O)OCC(=O)NCC2CCCO2)cc1 (stereo not drawn)	-7	8441	0	-7
COc1cc2cc(CCCO)oc(=O)c2cc1OC	12	3696	0	10
O=C(NCCCN1CCCC1=O)c1ccc2c(c1)OCO2	1	20949*	?	1
Cc1ccccc1-c1ccc(=O)n(CC(=O)Nc2ccc(C(=O)N3CCCC3)cc2)n1	4	6630	0	-7
CC(NCC(=O)Nc1cc(S(=O)(=O)N2CCOCC2)ccc1Cl)c1ccc(Cl)cc1Cl (stereo not drawn)	0	6170	-1	-3
COc1cc(C(=O)NCC(C)C)cc(OC)c1OC	-2	16687*	-1	-1
COc1ccc(CN2CC(C(=O)NCCc3ccccc3)CC2=O)cc1 (stereo not drawn)	-4	17837*	7	10
Cc1cccc(C)c1OCC(=O)NCc1nnc(SCC(=O)NC2CCCCC2)n1C	-5	22773*	?	-5
CCOC(=O)N1CCN(C(=S)NC)CC1	2	3344	-1	4
COc1cccc(C(=O)Cn2c(Br)nc3c2c(=O)n(C)c(=O)n3C)c1	-4	16106	1	0
SMILES	Anthrax LF prot	Autofluor counter	BoNT A protease	BoNT-F LC inh
Cc1cc(S(=O)(=O)N2CCN(CC(=O)NCCc3cccs3)CC2)ccc1Br	-10	3912	0	-6
O=C(NC1=NCCS1)c1cc2ccccc2o1	-6	20997*	-1	-5
COc1cc(-c2nn3c(Cc4ccccc4)nnc3s2)cc(OC)c1OC	-6	22616*	2	3
COc1ccc(NC(=O)c2csc3c2CCCC3)cc1	-2	23873*	-1	-3
COc1ccc(NC(=O)c2cccnc2C(=O)O)c(OC)c1	4	20348*	8	10
N#Cc1nc(COc2ccc(F)cc2)oc1N1CCN(Cc2ccccc2)CC1	-9	4287	0	-7
CC1CCCN(C(=O)CN2C(=O)NC(C)(c3ccc4ccccc4c3)C2=O)C1 (stereo not drawn)	-5	3675	0	4
COCCNC(=O)C(c1ccco1)N(Cc1ccc(OC)cc1)C(=O)Cn1nnc2ccccc21 (stereo not drawn)	3	3406	1	39*
CCn1c(C)nc2cc(C(=O)NN=Cc3ccc([N+](=O)[O-])cc3)ccc21	0	3970	0	-7
Cc1cc(=O)oc2cc(OCC3CC(c4ccc(Br)cc4)=NO3)ccc12 (stereo not drawn)	-2	19620*	2	2
C/C(=N\NC(=O)c1ccc(Cn2cc(Br)cn2)o1)c1ccc(NC(=O)c2ccoc2C)cc1	-17	?	-40	-70
O=C(NCc1ccccc1)c1csc2c1CCCC2	1	2622	0	-1
Cc1nnc(SCC(=O)c2ccc(S(=O)(=O)N3CCOCC3)cc2)n1-c1ccccc1	-2	24041*	?	-6
COc1ccc(CN(C)C(=O)c2ccc3c(=O)n4c(nc3c2)CCC4)c(OC)c1	?	6316	1	-3
CCOC(=O)c1c(C)[nH]c(C(=O)CSc2ccc(Cl)cc2)c1C	-24	16362*	?	-1
CCN(CC)c1ccc(/C=C/C(=O)C2C(=O)C=C(C)OC2=O)cc1 (stereo not drawn)	73*	66487*	70*	154*
O=C(c1ccccc1)c1ncc(C(F)(F)F)cc1Cl	-2	20699*	-2	-5
CCC(C)NC(=O)CSc1ccc(S(=O)(=O)N(C)C2CCCCC2)cn1 (stereo not drawn)	1	5611	2	-1
O=C(COC(=O)c1n[nH]c(=O)c2ccccc12)Nc1cccc(S(=O)(=O)N2CCOCC2)c1	-1	7128	-2	3
Nc1c(Br)cc2c(c1Br)C(O)c1ccccc1-2 (stereo not drawn)	-4	4206	0	10
CCS(=O)(=O)N1CCC(C(=O)NCc2ccc3c(c2)OCO3)CC1	-3	7669	0	3
COc1ccc2ccccc2c1CN1CCCC(CO)C1 (stereo not drawn)	-14	22577*	?	-4
CC(=O)c1ccc(NC(=O)CSc2cn[nH]n2)cc1	0	5864	-2	-8
O=C(NNS(=O)(=O)c1ccccc1[N+](=O)[O-])c1ccc(O)cc1	0	24381*	-1	-5
CCNc1nc(NC(C)C)nc(NS(=O)(=O)c2ccc(N)cc2)n1	0	17274*	-2	-6
SMILES	Anthrax LF prot	Autofluor counter	BoNT A protease	BoNT-F LC inh
Cc1cccc(NC(=S)NNC(=O)c2csc3c2CCCC3)c1	-2	16967*	-4	-6
COc1ccccc1NC(=O)C1CCN(c2ncccn2)CC1	-3	21787*	-1	-2
c1ccc(Cn2nnc3c(N4CCN(Cc5ccc6c(c5)OCO6)CC4)ncnc32)cc1	-1	24167*	-1	-4
CNC(=S)N1N=C(c2ccc(Br)cc2)CC1c1ccc(Br)cc1 (stereo not drawn)	-3	21159*	0	-4
COCC(=O)NC1CCN(S(=O)(=O)c2ccc(C(=O)O)cc2)CC1	-1	20353*	-2	1
CS(=O)(=O)N1CCN(c2ccccc2NC(=O)Nc2cccc(Cl)c2)CC1	-10	2834	0	13
O=C(Nc1ccccc1Cl)C1CC(=O)N(Cc2ccco2)C1 (stereo not drawn)	1	3058	0	-4
O=C(N/N=C/C=C/c1ccccc1[N+](=O)[O-])c1ccncc1	?	3912	-1	56*
CN(C)S(=O)(=O)c1cccc(NC(=O)CN2C(=O)NC(Cc3ccccc3)C2=O)c1 (stereo not drawn)	0	5463	0	0
CC1(C)OC(=O)C(=CNc2ccccc2)C(=O)O1	3	18882*	6	4
COc1ccc(C(=O)Nc2cc(C)on2)c(OC)c1	-12	?	-2	-6
O=C(Nc1ccc(CN2CCOCC2)cc1)c1ccc(-c2cccc(Cl)c2)o1	-1	20353*	0	0
CSc1nc(N)nc(SCC(=O)C23CC4CC(CC(C4)C2)C3)c1C#N	-4	19688*	-1	-3

Bioassay records deposited in PubChem by NMMLSC.
